These results are taken from PubChem BioAssay (NCATS).

Active and inactive are the calls of the source. Where a call stands in place of a potency, no number is given. The call rests on the fitted dose curve; in most records, active means well fitted cell-killing curve with a large enough effect; inconclusive means small, poorly fitted or top-dose-only effect; inactive means flat fitted curve, though single readings scatter.
Potency means the concentration at half of the fitted maximal effect.

This assay can be described thus: Cell Viability - LYMP1-003 - Assay at 24 hr (AID 963). Conditions: LYMP1-003 lymphoblastoid cell viability; series mostly up to 92.2 µM. An excerpt: NIH Chemical Genomics Center [NCGC]
NIH Molecular Libraries Screening Centers Network [MLSCN]
National Institutes of Environmental Health Sciences [NIEHS]
National Toxicology Program [NTP]
We have developed a 1536-well cell-based assay for quantitative high throughput screening (qHTS) against a number of cell lines to determine in vitro cytotoxicity of small molecules. This particular assay uses a human lymphoblastoid cell line (LYMP1-003) purchased from Coriell Institute for Medical Research.
NCGC Assay Protocol Summary:
The CellTiter-Glo luminescent cell viability assay (Promega) is a homogeneous method to measure the number of viable cells in culture. The end point readout of this assay is based on quantitation of intracellular ATP, an indicator of metabolic activity, using the luciferase reaction. Luciferase catalyzes the oxidation of beetle Luciferin to oxyluciferin and light in the presence of ATP. The luminescent signal is proportional to amount of ATP present.
Using the CellTiter-Glo luminescent cell viability assay, the amount of cellular ATP was measured in the lymphoblastoid cell line with complete culture medium following compound treatment for 24 hours. The assay was performed in opaque white Kalypsys 1536-well plates. In the screen, tetraoctylammonium bromide was used as positive control. Library compounds were measured for their ability to cause acute toxicity in the cell line, as reflected by a decrease in intracellular ATP levels, in a concentration-dependent manner. […] AC50 values were determined from concentration-response data modeled with the standard Hill equation.
qHTS protocol for CellTiter Glo lymphoblastoid cellular assay
[Step] [Parameter] [Value] [Description]
1. Reagent; 5 uL; 2500 lymphoblastoid cells/well
2. Time; 5 hr; 37 C incubation
4. Controls; 23 nL; Tetraoctylammonium bromide 6.4pM to 92 uM
5. Time; 24 hr; 37 C incubation
6. Reagent; 5 uL; CellTiter Glo reagent
7. Time; 30 min; Room Temperature
8. Detection; Luminescence; Viewlux plate reader
Keywords: cell viability, cytotoxicity, lymphoblastoid cell line, luminescence, NTPHTS, NTPHTS_NCGC, NIEHS, DSSTox, MLSMR, MLSCN, NIH Roadmap, qHTS, NCGC
For `CCc1cc(C(N)=S)ccn1`, the Potency entry is “inactive”.

Turning to `Cc1cc(NS(=O)(=O)c2ccc(N)cc2)no1`, the Potency entry was “inactive”.

On to `CN(C)c1ccc(C(=C2C=CC(=[N+](C)C)C=C2)c2ccc(N(C)C)cc2)cc1`, for which the Potency is 7.94 µM (active).

Take `C[C@]12C=CC(=O)C=C1CC[C@@H]1[C@@H]2C(=O)C[C@@]2(C)[C@H]1CC[C@]2(O)C(=O)CO`: the Potency result was “inactive”.

In the case of `N=C(N)c1ccc(OCCCCCOc2ccc(C(=N)N)cc2)cc1`, the Potency result was “inactive”.

With `COc1ccc2cc3[n+](cc2c1OC)CCc1cc2c(cc1-3)OCO2`, the Potency entry is “inactive”.

For `Cc1noc(NS(=O)(=O)c2ccc(N)cc2)c1C`, the Potency result is “inactive”.

For the molecule `NNC(=O)c1ccncc1`, the Potency entry is “inactive”.

Take `Cc1ccnc2c1NC(=O)c1cccnc1N2C1CC1`: the Potency result is “inactive”.

As for `Cc1nnc(NS(=O)(=O)c2ccc(N)cc2)s1`, the Potency result was “inactive”.

In the case of `O=C(O)c1cc(=O)[nH]c(=O)[nH]1`, the Potency result was “inactive”.

In the case of `Cc1ncc([N+](=O)[O-])n1CCO`, the Potency entry is “inactive”.

Take `CC1=NN(c2ccccc2)C(=O)C1`: the Potency entry was “inactive”.

`O=C(N[C@H](CO)[C@H](O)c1ccc([N+](=O)[O-])cc1)C(Cl)Cl`: the Potency entry is “inactive”.

Regarding `CC[C@H](C)C(=O)O[C@H]1C[C@@H](C)C=C2C=C[C@H](C)[C@H](CC[C@@H]3C[C@@H](O)CC(=O)O3)[C@H]21`, the Potency entry was “inactive”.

With `NC(N)=NC(N)=NCCc1ccccc1`, the Potency result is “inactive”.
